TDP1 cell noCPT = qHTS for Inhibitors of human tyrosyl-DNA phosphodiesterase 1 (TDP1): qHTS in cells in absence of CPT. AID 686978, 2013. Potency, µM (doses to about 46.2 µM), for the others: at the highest dose activity change, negative = growth inhibition, most hits filed as inhibitors. DT40 Tdp1-/- hTDP1 cells, no CPT, ATP luminescence, 48 h. 420,000 tested, 15% active; further: on the % scale 0 is the no-effect control and ±100 the full control effect; nearly all actives have a fitted effect of over 55% in size
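DT40 Tdp1-/-;hTDP1 cells, no CPT (DMSO vehicle only), 400 cells/well; compounds pin-transferred; ≥48 hr, 37 °C; CellTiter-Glo 30 min RT dark, luminescence read.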
ClpP mod = qHTS Assay for Activators of ClpP. ATP-dependent Clp protease proteolytic subunit (Bacillus subtilis (strain 168)), P80244. purified B. subtilis ClpP, FRET peptide cleavage, 20 min. 340,000 tested, 1.9% active. Potency, µM (doses to about 57.5 µM), without a hit: top-dose activity change, negative = active; active means well fitted falling curve with a large enough effect; inconclusive means small, poorly fitted or top-dose-only effect; inactive means no such curve, though single readings can be large or run the other way; further: the source files actives as falling curves though it sought activators and does not explain the sign; nearly all actives have a fitted effect of over 65% in size
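ClpP 10 microg/mL final, pH 8 Tris/KCl buffer with BSA, glycerol, Tween-20; compound pinned in; FRET-FV substrate; RT 20 min; Ex320/Em430; ΔFRET vs ADEP 5.8 microM, DMSO, no enzyme.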
TDP1 block = TDP1 (human) enzyme inhibition; Q9NUW8; recombinant TDP1, AlphaScreen DNA substrate cleavage; Potency, µM (series often up to 130 µM), for inactives: at the top dose activity change, negative = inhibition, usual class: inhibitors; 350,000 tested, 0.28% active; further: on the % scale 0 is the no-effect control and ±100 the full control effect; nearly all actives have a fitted effect of over 40% in size
Target sequence (Q9NUW8 whole entry, looked up): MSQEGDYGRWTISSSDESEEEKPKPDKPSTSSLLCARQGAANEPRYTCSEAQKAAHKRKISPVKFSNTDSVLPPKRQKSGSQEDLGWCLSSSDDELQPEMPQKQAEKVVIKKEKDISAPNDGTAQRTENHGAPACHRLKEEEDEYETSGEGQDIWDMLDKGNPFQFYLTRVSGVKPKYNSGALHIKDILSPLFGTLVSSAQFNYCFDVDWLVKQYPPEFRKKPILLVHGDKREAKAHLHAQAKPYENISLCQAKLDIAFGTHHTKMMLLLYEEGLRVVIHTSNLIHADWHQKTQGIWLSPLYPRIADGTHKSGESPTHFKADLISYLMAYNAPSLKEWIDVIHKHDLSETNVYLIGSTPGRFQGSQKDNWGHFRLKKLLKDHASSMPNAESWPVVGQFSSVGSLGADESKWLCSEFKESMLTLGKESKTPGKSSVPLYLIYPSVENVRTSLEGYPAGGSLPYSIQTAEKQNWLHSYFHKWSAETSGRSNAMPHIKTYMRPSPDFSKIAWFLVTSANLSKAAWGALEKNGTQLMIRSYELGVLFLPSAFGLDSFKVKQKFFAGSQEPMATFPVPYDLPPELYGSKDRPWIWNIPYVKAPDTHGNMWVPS
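Signal: AlphaScreen proximity between streptavidin donor and anti-FITC acceptor beads on intact substrate. Reaction: Tdp1 1 nM, substrate 15 nM final, 5 min RT after 15 min compound preincubation.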
DT40 TDP1 CPT = DT40-hTDP1 cell growth loss with CPT; chicken DT40 Tdp1-/-;hTDP1 cells + 20 nM CPT, ATP luminescence, 48 h; Potency, µM (top dose mostly 46.2 µM), inactives show at the highest dose activity change, negative = growth inhibition, actives largely listed as inhibitors; 420,000 tested, 12% active; further: on the % scale 0 is the no-effect control and ±100 the full control effect; nearly all actives have a fitted effect of over 55% in size
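Chicken DT40 Tdp1-/- cells complemented with human TDP1, 400 cells/well, exposed to compounds plus 20 nM camptothecin for at least 48 h at 37 C; viability read as ATP content by CellTiter-Glo luminescence.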
Active calls of the source: *; ? = inconclusive; · = not tested or not shown; [ ] = another dose, or the depositor's remark. A selection: hits, their analogues and other compounds. The true share with any hit is near 17%. Unless noted, the call rests on the fitted dose curve; in most records, active means well fitted curve in the direction sought with a large enough effect; inconclusive means small, poorly fitted or top-dose-only effect, or another doubt; inactive means no such curve, though single readings can be large; an effect the other way counts as inactive or inconclusive. Potency means the concentration at half of the fitted maximal effect.

SMILES	TDP1 cell noCPT	ClpP mod	TDP1 block	DT40 TDP1 CPT
COc1ccc(N2CCN(C(=O)c3cc(S(=O)(=O)N4CCC(C)CC4)cn3C)CC2)cc1	21µM*	0%	5%	23µM*
CCCCn1nnnc1C(c1cccc2ccccc12)N1CCN(C/C=C/c2ccccc2)CC1 (configuration not stated)	21µM*	-2%	·	?
CC(=O)NC1=C(N(C)C2CCS(=O)(=O)C2)C(=O)c2ccccc2C1=O (configuration not stated)	9.2µM*	948%	-5%	8.2µM*
CN1CCN(C(=O)Cn2c(-c3cccs3)cc3cc(Cl)ccc32)CC1	23µM*	32µM*	4%	?
O=C1S/C(=C\C=C\c2ccco2)C(=O)N1c1ccccc1	23µM*	·	3%	?
CCOc1ccc(C2CC(=O)Nc3c2c(=O)[nH]c2ncnn32)cc1 (configuration not stated)	·	-2%	2%	·
CCc1ccccc1NC(=S)N(Cc1ccc(OC)cc1)CC1CCC(C(=O)O)CC1 (configuration not stated)	-15%	·	5%	?
OCCNCc1cc(Br)ccc1OCc1ccccc1Cl	21µM*	?	1%	21µM*
O=C(NNC(=O)c1cccc(C(F)(F)F)c1)c1ccc(-n2cnnn2)cc1	1%	·	-4%	10%
Cn1c(N)c(C(=O)CSc2nn(-c3ccc(F)cc3)c(=S)s2)c(=O)n(C)c1=O	23µM*	-3%	-4%	21µM*
CN(CC(CC(=O)Nc1nncs1)c1ccccc1)S(=O)(=O)c1ccc(Br)cc1 (configuration not stated)	?	-1%	1%	16µM*
CC12CCC(C1)C(C)(C)C2=O (configuration not stated)	-1%	·	2%	-27%
CCOc1ccccc1/C=N/NC(=O)C[n+]1ccccc1	1%	18%	-2%[56.1 µM]	0%
CCOc1ccc(NC(=O)CN2CCN(CC(=O)Nc3ccc(N(CC)CC)cc3)CC2)cc1	-11%	0%	4%	-7%
Nc1nn2c(-c3ccccc3)cc(=O)[nH]c2c1N=Nc1ccc(O)cc1	?	·	-5%	?
CN(C)CCN1CCN(C(c2ccnc3ccccc23)c2nnnn2-c2ccc3c(c2)OCCO3)CC1 (configuration not stated)	16µM*	-3%	·	-23%
CCCCn1c(CCNC(=O)c2ccc(F)cc2)nc2ccccc21	?	1%	3%	-22%
O=C1c2cccc3cccc(c23)C(=O)N1CC1CCN(S(=O)(=O)c2ccc(F)cc2)CC1	12µM*	13µM*	3%	?
Cc1ccnc(N/C=C(\C#N)c2nc(-c3cccc(Br)c3)cs2)c1	18µM*	-1%	-5%	21µM*
CCOc1ccc(S(=O)(=O)N2CCCCC2)cc1NC(=O)Cc1ccsc1	?	4%	1%	?
O=C(CSc1nnc(-c2cccnc2)s1)Nc1ccnc2ccccc12	0.52µM*	-3%	5%	1.2µM*
Cc1ccccc1-n1c(SCC(=O)c2ccccc2)nnc1-c1ccc(F)cc1	?	-5%	0%	?
CC1(C)Cc2c(sc3nc(-c4cccs4)n(N)c(=O)c23)CO1	23µM*	-7%	-6%	16µM*
CCC(C)NC(=O)Cn1ccc2cc(S(=O)(=O)N3CCCCC3)ccc21 (configuration not stated)	-13%	-5%	1%	?
Cc1ccccc1CN(c1ccc(C(=O)N2CCc3ccccc3C2)cc1)S(C)(=O)=O	15µM*	2%	5%	12µM*
SMILES	TDP1 cell noCPT	ClpP mod	TDP1 block	DT40 TDP1 CPT
CCOc1cc(N2CCOCC2)c(OCC)cc1NC(=O)c1ccc(OC)c(S(=O)(=O)N2CCOCC2)c1	?	1%	-4%	-24%
CCOC(=O)c1c(C(C)(C)C)oc2ccc(O)cc12	23µM*	0%	0%	21µM*
CCCCCC(=O)N1C[C@@H](n2cc(-c3ccc(F)cc3)nn2)[C@H](O)C[C@@H]1c1ccc(C)cc1	8.2µM*	0%	·	13µM*
C[n+]1ccnc2ccccc21	4µM*	-2%	·	1.4µM*
O=C(CCCn1c(=O)c2cccn2c2cccnc21)Nc1ccccc1C(F)(F)F	-15%	?	-8%	-14%
O=C(Nc1ccc(Cl)cc1Cl)c1cc(S(=O)(=O)NCc2ccc3c(c2)OCO3)ccc1F	-14%	4%	·	-18%
Cc1cc(C)n(Cc2cc(C(=O)O)c3ccccc3n2)n1	2%	·	-5%	25%
CC(C)c1ccc(C2=CC(c3cccc(Cl)c3)n3c(nc4ccccc43)N2)cc1 (configuration not stated)	16µM*	1%	10%	?
CC(=O)OC1(C)C=Cc2ccccc2C1=NS(=O)(=O)c1ccccc1 (configuration not stated)	23µM*	-1%	·	?
CC(C)(C)c1ccc(-c2nnc(SCCC#N)n2C2CCCC2)cc1	18µM*	-1%	-1%	18µM*
Cc1cc2nc(CCN(C(=S)NCC(C)C)C3CCCC3)[nH]c2cc1C	23µM*	0%	3%	?
COC(=O)CSc1ncnc2c1sc1nc(N3CCOCC3)c3c(c12)CCCC3	-5%	?	-4%	-5%
Cc1sc2c(c1C)c(=O)n(CCc1ccccc1)c(=O)n2Cc1ccc(C(C)(C)C)cc1	-13%	0%	-2%	6%
COc1ccc(CN(C(=O)c2snc(C(N)=O)c2N)C(C(=O)NC2CCCC2)c2ccc(OC)c(OC)c2)cc1 (configuration not stated)	?	-9%	·	?
Cn1c(=O)c2c(nc(SCCN3CCCCC3)n2Cc2ccccc2)n(C)c1=O	-26%	1%	3%	?
O=S(=O)(c1ccc(N2CCN(Cc3ccccc3)CC2)nc1)N1CCCC1	?	-1%	1%	16µM*
CC(=O)N1c2ccc(S(=O)(=O)N3CCCC3)cc2CC1C(=O)NC(C)C (configuration not stated)	1%	-2%	5%	-3%
Cc1cc(C)n2nc(C(=O)Nc3ccccc3N3CCOCC3)nc2n1	·	·	1%	·
Cc1nn(C)c(C)c1S(=O)(=O)N(CC(=O)N1CCN(c2ccccc2)CC1)c1ccc(C(C)C)cc1	16µM*	0%	-4%	16µM*
CN(CCC#N)S(=O)(=O)c1cc2c3c(c1)CCN3C(=O)CC2	-13%	1%	-4%	-3%
Cc1c(Cl)cccc1NC(=O)c1cc2nc(-c3ccc4c(c3)OCO4)cc(C(F)(F)F)n2n1	-19%	-3%	-2%[12.3 µM]	-8%
